Source: PubChem (Broad Institute)
aSyn 5UTR act – Activators via SNCA 5'UTR binding, MLPCN; alpha-synuclein 5'UTR reporter, activators screen; activity score, % (tested at 7.5 µM), hits read low; 7.1% of 300,000 active; AID 1814; in the data active = activity score below about -60%
Active calls of the source: *. These entries were drawn from the full list.

SMILES	aSyn 5UTR act
O=C(Nc1ccc2c(c1)OCO2)c1ccc(Cl)nc1	-89.8*
O=C(Nc1ncc(Cc2cccc(Cl)c2Cl)s1)C1CCCO1 (stereo not drawn)	-128.3*
O=C(Nc1ncc(Cc2cccc(Cl)c2)s1)C1CCCO1 (stereo not drawn)	-161.3*
CCOC(=O)c1c(SCC(=O)Nc2nccs2)nc(C)c(C)c1C	-67.7*
O=C(NC1CCCCC1)c1ccc(S(=O)(=O)c2ccccc2Cl)c([N+](=O)[O-])c1	-94.9*
CNc1nc(-c2ccccc2)[n+](-c2ccc(C)cc2)s1	-115.6*
O=C(N/N=C/c1ccc(F)cc1)c1ccccc1	-151.7*
C/C(=N\NC(=O)C1COc2ccccc2O1)c1ccccn1 (stereo not drawn)	98.2
Cc1[nH]c2ccccc2c1C(=O)CSC(=S)N1CCCCC1	-159.4*
N#C/C(=C(/O)c1ccc(Cl)cc1)c1nc2ccccc2[nH]1	-67.3*
CCn1nnc2cc(C(=O)NCCc3ccccc3F)ccc21	63.0
Cc1csc2nc(CNC(=O)c3ccco3)cn12	-67.7*
O=C(Oc1c(CN2CCOCC2)cc(Cl)c2cccnc12)c1ccccc1F	105.8
Nc1n[nH]c(N)c1N=Nc1ccc(Cl)cc1	-130.9*
CC(=O)Nc1ccc(SCC(=O)c2cc(C)n(C)c2C)cc1	-68.9*
COc1cc(OC)cc(-c2nc3ccccc3s2)c1	-286.3*
Cc1ccc(NC(=O)c2ccc(CSc3nnnn3C)cc2)cc1	-165.1*
CCn1cc(Br)c(C(=O)Nc2sc3c(c2C(N)=O)CCCC3)n1	-102.2*
COc1ccc(-c2c/c(=N\c3nc(-c4ccccc4)c(C)s3)c3ccccc3o2)cc1O	75.3
COc1cc(/C=N/NC(=O)c2ccncc2)ccc1OCC(=O)Nc1ccc(C)c(C)c1	-75.6*
O=c1cccc2n1Cc1cc3ccccc3nc1-2	-151.9*
COc1ccc(/C=N/Nc2nc3ccccc3s2)cc1O	59.7
N#C/C(=N\Nc1ccc(F)cc1)C(=N)N1CCCCC1	-111.0*
Cc1cc(C2=NNC(=NC3CC3)SC2)c(C)n1-c1ccccc1F	99.4
O=C(N/N=C/c1cn(-c2cccs2)nc1-c1ccccc1)c1ccc(O)cc1	-64.8*
SMILES	aSyn 5UTR act
O=C1c2ccccc2S(=O)(=O)c2cc(N3CCc4ccccc4C3)ccc21	-179.8*
COc1ccc(/C=C/C(=O)c2ccoc2)cc1	-62.4*
O=C1NC(=S)N/C1=C/c1ccc2ccccc2c1	-83.6*
Cn1cnc2c(N/N=C/c3cccs3)ncnc21	-66.9*
COc1ccc(OCC(=O)Nc2cccc(-c3nc4ccccc4o3)c2)cc1	-150.7*
CCSc1nnc(NC(=O)/C=C/c2ccco2)s1	-320.5*
Cc1ccc(OCc2ccc(-c3ccccc3)cc2)c([N+](=O)[O-])n1	-83.6*
O=c1c2c(nc3cc(-c4ccccc4)[nH]n13)CCS2	-98.9*
Clc1ccc(OCCn2cnc3ccccc32)c(Cl)c1	-125.5*
COCCNC(=O)/C(C#N)=C/c1ccc(OCc2ccccc2)cc1	-140.7*
COc1ccc(NC(=O)Nc2ccc3[nH]ccc3c2)cc1	-112.4*
CC1CC(C)CN(c2ncnc3c2cnn3-c2ccc(Cl)cc2)C1 (stereo not drawn)	-99.0*
Cc1ccc2oc(C(=O)NCCCN3CCOCC3)c(C)c2c1	-95.4*
Cc1cccc(Nc2nc(-c3ccc4c(c3)OCCO4)cs2)c1	-202.7*
Cc1c(/C(O)=C2/C(=O)C(=O)N(Cc3cccnc3)C2c2cccs2)cnn1-c1ccccc1 (stereo not drawn)	-152.3*
COc1ccccc1C(=O)Nc1nc2cc3c(cc2s1)OCCO3	-63.8*
Cc1ccc(NC(=O)/C=C/c2cccs2)c([N+](=O)[O-])c1	-160.7*
Nc1ccc(Oc2ccccc2-c2ccccc2)cc1	104.4
Cc1ccc(NC(=S)NNC(=O)c2ccccc2OC(F)F)cc1	-86.7*
COc1ccccc1NC(=O)CSc1ccc(-c2ccc(-n3cccn3)cc2)nn1	-112.6*
CCc1ccc(OCC(=O)NCc2ccco2)c(Br)c1	-69.9*
CCOC(=O)c1c(C)[nH]c(C(=O)OCCOc2ccccc2C)c1C	-132.3*
CCSc1ncc(/C=N/Nc2ccc([N+](=O)[O-])cc2)n1C	-193.9*
Cc1ccc(NC(=O)c2cnccn2)cc1C	-72.0*
COC(=O)c1c(-c2ccc(F)cc2)csc1NC(=O)C1CCCO1 (stereo not drawn)	-84.8*
SMILES	aSyn 5UTR act
Nc1nnc(-c2ccc(Cl)cc2Cl)s1	-108.4*
COCOc1ccc(-c2cc(=O)c3c(OCOC)cc(OCOC)cc3o2)cc1	-125.3*
Cc1ccc2nc(NC(=O)c3ccc4ncsc4c3)sc2c1	-145.3*
O=C(CN1C(=O)S/C(=C\C=C\c2ccccc2)C1=O)Nc1cccc(O)c1	-218.4*
CCC(=O)c1ccc(OC(=O)N2CCOCC2)cc1	-69.6*
CC(=O)Nc1cccc(C(=O)/C=C/c2ccc(Br)cc2)c1	-75.5*
Cc1ccc(NC(=O)c2ccc(OC(=O)c3ccco3)cc2)cc1	-121.8*
Cc1ccc(NCC(=O)Nc2ccc(Br)cc2)cc1C	-126.0*
C/C(CC(=O)NCc1ccccc1Cl)=N/NC(=O)c1ccccn1	-115.9*
CC1c2cc3c(cc2CCN1C(=O)c1cccc(F)c1)OCCCO3 (stereo not drawn)	-69.4*
O=C(CSc1ncn[nH]1)Nc1nnc(-c2ccccc2)s1	-73.5*
Cc1ccc(-c2ccnc3c(Cl)c(C)nn23)cc1	68.7
Cn1c(/C=C/c2ccc(Br)cc2)c([N+](=O)[O-])c(=O)n(C)c1=O	-199.3*
N#C/C(=C/c1ccc([N+](=O)[O-])cc1)C(=O)Nc1ccccc1O	-133.9*
Cc1ccc(C(=O)Nc2cccnc2Cl)cc1Cl	-156.2*
N/C(=N\O)c1ccc(NC(=O)c2cccs2)cc1	-81.1*
Cc1ccc2[nH]c3c(c2c1)CC/C(=C/c1ccccc1)C3=O	-194.1*
CCCCCc1nc2c(=O)[nH]c3ccccc3c2o1	-77.6*
CCN(CC(=O)Nc1c(F)cccc1F)C(=O)/C=C/c1ccc(S(=O)(=O)N2CCCCCC2)cc1	78.4
CC(=O)Nc1ccc2nc(C)n(Cc3ccc(Cl)cc3)c(=O)c2c1	-77.8*
O=C(c1ccccc1)c1c[nH]c2cc3c(cc2c1=O)OCCO3	-67.1*
Oc1oc(-c2ccccc2)nc1/C=N/c1nccs1	-86.1*
Cc1ccccc1C(=O)c1cccn1CC(=O)NCc1ccccc1Cl	-99.6*
Cc1cc(CC(C)C)n(-c2nc3ccccc3c(=O)n2OCc2ccccc2)n1	-74.7*
Cc1ccc(OCCSc2ncccn2)c(C)c1	-77.5*
SMILES	aSyn 5UTR act
O=C(Cn1cnc2ccccc21)c1ccc(Cl)cc1	-70.9*
Cc1nc2oc3ccc(F)cc3c(=O)c2cc1C(=O)O	-75.3*
Nn1c(SCC(=O)Nc2ccc(F)cc2F)nnc1-c1cccnc1	-88.6*
O=C(/C=C/c1cccs1)c1ccc(NC(=O)c2cccc(Br)c2)cc1	-84.5*
COc1ccc(-c2cc(=O)c3ccccc3[nH]2)cc1	-79.1*
CCn1cc(C(=O)NC(=S)Nc2ccccc2[N+](=O)[O-])cn1	-94.1*
Cc1ccc(C2=NN3C(=O)c4ccccc4C3C2)cc1 (stereo not drawn)	-170.3*
COCCSc1nnc(NC(=O)C2CCCCC2)s1	-63.0*
CC(=O)N(Cc1ccco1)c1nc(C(=O)Nc2ccc(Cl)cc2)c(C)s1	-104.8*
O=C(Nc1cccc(F)c1)Nc1ccc2c(c1)OCO2	-99.0*
Cc1ccc2nc(-c3ccccc3)cn2c1	120.4
